Assay results reported in PubChem BioAssay (NCI).
Compounds without any hit were thinned out: in the full panel of roughly 83,000, 20% have a hit.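 Cell lines were cultured in 96-well plates, exposed to a single compound concentration, and assessed for percent growth 48 hours later.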 A number with no mark means an inactive call. Calls of active or inactive are those of the source. The calls were made as follows: active = growth percent below 10; inactive = the rest.

The molecules below were run on SK-MEL-2 melanoma (assay: NCI-60 one-dose screen, 48 h (100 = growth as untreated, 0 = no growth, -100 = all killed)). Conditions: 10 µM.
`Cc1ccc(C(=O)N/C(=C2/OCCN2C)[P+](c2ccccc2)(c2ccccc2)c2ccccc2)cc1` was tested, and the growth was 81.1%. In the case of `CN(C)c1ccc(/C=C/c2nc3ccccc3c(=O)n2CC(=O)Nc2ccc(Cl)cc2)cc1`, the growth is reported as 94.9%. For `Cc1ccc(CNC(=O)Cc2ccc3c(c2)CN(C2CCC(=O)NC2=O)C3=O)cc1` (configuration not stated), the growth was 0.232% (active). In the case of `Cc1ccn2c(C(=O)c3ccccc3)cc(-c3cc(-c4ccc(N(C)C)cc4)c(C#N)c(N)n3)c2c1`, the growth is reported as 80.9%. Molecule `CCOP(=O)(OCC)O[C@H]1CCC(=O)[C@@H]2[C@H]1[C@H]1C[C@@H]3[C@@]4(C)CCCC(C)(C(=O)OC)[C@@H]4CC[C@@]23C=C1C(C)C` (some centres not stated) has a growth of 71.3%. In the case of `C#CCNC(=O)CCC(=O)OC[C@]12CC[C@@H](C(=C)C)[C@@H]1C1CC[C@@H]3[C@@]4(C)CCCNC(C)(C)[C@@H]4CC[C@@]3(C)[C@]1(C)CC2` (some centres not stated), the growth is reported as -66.1% (active). `C/C(=N\N=C\c1ccc(N(C)C)cc1)c1ccc2c(c1)Nc1ccccc1S2` showed a growth of 84.6%. With `O=C(Nc1ccc(Cl)c([N+](=O)[O-])c1)Nc1ccc(Cl)c([N+](=O)[O-])c1` the growth was 30.7%. For `COc1ccc(CN2[C@H](C(=O)NCc3ccc(C(=O)NO)cc3)Cc3c([nH]c4ccccc34)[C@H]2C2CC2)cc1`, the growth was 44.9%. In the case of `O=C(NO)c1ccc(CNC(=O)[C@H]2Cc3c([nH]c4ccccc34)[C@H](c3ccc(Cl)cc3)N2)cc1`, the growth is reported as -21.5% (active). In the case of `O=C(Cn1nc(-c2ccccc2)ccc1=O)NN1C(=O)c2ccccc2C1=O`, the growth is reported as 104%. With `OCc1[nH]nc2cc(Nc3ncc4ccc(Br)c(OC5CCC(O)CC5)c4n3)ccc12` (configuration not stated) the growth was -75.8% (active). `COc1cc2c3c(n(CCCNCCO)c(=O)c2cc1OC)-c1nc2c(cc1C3=O)OCO2` was tested, and the growth was 116%. `COc1ccc(CN2[C@H](C(=O)NCCCCCCC(=O)NO)Cc3c([nH]c4ccccc34)[C@H]2C2CC2)cc1` was tested, and the growth was -16.7% (active). `COc1ccc(C2N(c3ccc(Br)cc3)N=C(C(C)=O)N2[C@H]2[C@H](OC(C)=O)O[C@H](COC(C)=O)[C@@H](OC(C)=O)[C@@H]2OC(C)=O)cc1` (some centres not stated) gave a growth of 77.9%. With `CN1C(=O)N(C)C2SC(N/N=C/c3cccs3)=NC21` (configuration not stated) the growth was 9.78% (active). Molecule `Cc1cc(C)nc(/N=C(\N)Nc2ccc(S(=O)(=O)Nc3nc(C)cc(C)n3)cc2)n1` has a growth of 107%. Molecule `O=C(Cc1ccc2c(c1)CN(C1CCC(=O)NC1=O)C2=O)NCCc1ccccc1` (configuration not stated) has a growth of 26%. With `CCNCCCn1c2c(c3cc(OC)c(OC)cc3c1=O)C(=O)c1cc3c(nc1-2)OCO3` the growth was 125%. `O=C(CNc1nc(-c2ccccc2)cs1)Nc1ccc(Cl)cc1[N+](=O)[O-]` was tested, and the growth was -50.1% (active). In the case of `Cc1ccc2nc(-c3ccc(-c4nnc(SCC(=O)Nc5ccc(Cl)cc5)o4)cc3)[nH]c2c1`, the growth is reported as 95%. `Cc1ccc(C(=O)NNC(=O)CSc2nc3ccccc3c(=O)[nH]2)cc1` was tested, and the growth was 107%. In the case of `CN(C)CCNC(=O)OCCCCOc1cc(O)c2c(=O)cc(-c3ccccc3)oc2c1`, the growth is reported as -59.7% (active). With `CCCCSc1nc(Nc2ccc(/C(C)=N/NC(N)=S)cc2)c(C#N)c(-c2ccccc2)n1` the growth was 90.4%. `O=c1[nH]c2ccccc2cc1CSc1ccc(Nc2nccc(-c3ccc4c(c3)OCO4)n2)cc1` showed a growth of 108%. For `COc1cc2oc(-c3cccc(C(=O)Nc4ccc(Cl)cc4)c3)cc(=O)c2c(OCCNC(=O)CNC(=O)OC(C)(C)C)c1OC`, the growth was 78.4%. Work on `Cc1ccc2nc(-c3ccc(-c4nnc(SCC(=O)Nc5ccc(Br)cc5)o4)cc3)[nH]c2c1` yielded a growth of 83.8%. `COc1ccc(CN2[C@@H](C(=O)NCc3ccc(C(=O)NO)cc3)Cc3c([nH]c4ccccc34)[C@@H]2C)cc1` was tested, and the growth was 2.82% (active). Work on `O=C(CNc1nc(-c2ccccc2)cs1)Nc1cccc(Cl)c1` yielded a growth of 38.2%. For `NS(=O)(=O)c1ccc(NC(=O)CSc2ccc(-c3ccc(Cl)cc3)nn2)c(Br)c1`, the growth was 82.9%. `Clc1ccc2c(N/N=C/c3c[nH]c4ccc(Br)cc34)ccnc2c1` was tested, and the growth was -93% (active). `Cc1ccc(-c2ccc(SCC(=O)Nc3ccc(S(N)(=O)=O)cc3Br)nn2)cc1` showed a growth of 80.6%. `CC(=O)Nc1ccc(-c2cn(-c3cccc(C(=O)Nc4cccc(OC(F)(F)F)c4)c3)nn2)cn1` was tested, and the growth was 95.4%. In the case of `CCOC(=O)N/C(=C1/OCCN1C)[P+](c1ccccc1)(c1ccccc1)c1ccccc1`, the growth is reported as 79.9%. `O=C(NO)c1ccc(CNc2nc(-c3ccccc3)c3ccccc3n2)cc1` was tested, and the growth was -20.4% (active). With `Cc1cc(C)nc(NS(=O)(=O)c2ccc(N/C(N)=N/c3nccc(-c4cccs4)n3)cc2)n1` the growth was 108%. Molecule `COc1cnc2c(c1)C(=O)c1c-2n(CCCNCCO)c(=O)c2cc(OC)c(OC)cc12` has a growth of 104%.
